Rows were chosen to be rich in hits. Some 12% of all compounds tested hit in one or more screens of this group.
Shiga inhibitor: A qHTS for Small Molecule Inhibitors of Shiga Toxin; Vero cells, Shiga toxin protein synthesis inhibition reporter; inhibition, % at 38.7 µM; 9.2% of 290,000 active; AID 2315, 2010; in the data active = inhibition mostly above about 28%, no sharp cut-off; inactive = mostly below about 43%; note: 0% is about no effect
SARS PLP yeast: qHTS of Yeast-based Assay for SARS-CoV PLP; Potency, µM (doses to about 32.9 µM), for the others: at the top dose activity, positive = growth rescue, most hits filed as activators; 0.19% of 330,000 active; S. cerevisiae expressing SARS-CoV PLpro, growth rescue; note: potency is the fitted concentration of half-maximal effect; 0% is about no effect; nearly all actives have a fitted effect of over 55% in size
CHX counter: Cycloheximide Counterscreen for Small Molecule Inhibitors of Shiga Toxin; cell reporter, cycloheximide protein synthesis inhibition counterscreen; max response, %; 12% of 300,000 active; in the data active = max response mostly above about 13%, no sharp cut-off; inactive = mostly below about 14%; note: read at 38.3 µM for the half of the compounds with a filed dose; 0% is about no effect
NS1 inh: qHTS Assay for Inhibitors of Influenza NS1 Protein Function; Potency, µM (titrated, usually from 46.1 µM), without a hit: at the top dose activity, positive = more growth; 0.4% of 270,000 active; AID 2326, 2010; note: potency is the fitted concentration of half-maximal effect; actives are rising curves; nearly all actives have a fitted effect of over 50% in size
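OD600 was taken as the measure of yeast growth restored by compound in an NS1-expressing S. cerevisiae strain. Cells had been washed out of glucose medium and diluted 1:100 into galactose -URA medium, pH 6.0.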
* marks the source's active call; other numbers are inactive results; ? = inconclusive; . = not tested or not shown. Unless noted, calls come from the whole dose curve.

SMILES	Shiga inhibitor	SARS PLP yeast	CHX counter	NS1 inh
Cc1cc(C(=O)N/N=C/c2cccc(OC(=O)c3cccc(Br)c3)c2)n[nH]1	23*	-2%	15	4%
CCOc1ccc(N/C(C)=C/C(=O)c2ccc3c(c2)OCCO3)cc1	60*	1%	56*	-5%
CCN(c1ccc(NC(=O)CN2C(=O)NC3(CCOc4ccccc43)C2=O)cc1)C(C)C (stereo not drawn)	12	-1%	12	-5%
C[C@H](CC(=O)O)C(C(=O)O)C(=O)O	.	.	.	-1%
c1ccc(C2=NN[C@@H]3c4ccccc4-c4ccccc4N3C2)cc1	.	.	.	-3%
O=C(Nc1ccc(F)cc1)c1nc(S(=O)(=O)Cc2ccccc2)ncc1Cl	11	-9%	6	-106%
Cc1ccccc1OCC(=O)NC1=NCCS1	32*	-5%	29*	-8%
CCN(Cc1ccccc1)C(=O)C(C)OC(=O)c1cc(S(=O)(=O)Nc2c(C)n(C)n(-c3ccccc3)c2=O)ccc1C (stereo not drawn)	-9	-2%	-2	-4%
CN(C)CCNc1oc(/C=C/c2ccccc2)nc1C#N	22	23%	23*	6%
O=C(COC(=O)c1cnccn1)NC(=O)c1ccccc1	.	9%	.	.
Cc1ccc(/C=C/C(=O)NCCc2cccc(Cl)c2)o1	.	-12%	29*	-65%
C[C@@]12C[C@H](O)C3[C@H](CCC4=CC(=O)CC[C@]43C)[C@H]1CC[C@@H]2c1csc(N)n1 (stereo partly drawn)	.	.	.	-11%
CC(Sc1nc(N)cc(N)n1)C(=O)Nc1ccc(N2CCOCC2)cc1 (stereo not drawn)	.	-7%	.	.
COc1cccc(C(=O)NN2C(=S)N(c3ccccc3)C(=O)C2CC(N)=O)c1 (stereo not drawn)	50*	0%	43*	3%
O=C(NC1C2CC3CC(C2)CC1C3)c1ccc(Br)o1 (stereo not drawn)	-3	14%	5	-32%
O=C(NC1=NCCS1)c1ccc(Cl)c(S(=O)(=O)N2CCc3ccccc32)c1	11	-7%	-2	-56%
COc1cccc(-c2cc(=O)[nH][nH]2)c1	24	9%	22*	.
CCOC(=O)c1c(C)[nH]c(C(=O)COC(=O)c2oc3ccccc3c2C)c1C	-4	8%	-3	-6%
Cc1cc2ccccc2n1CCNC(=O)C1CCCCC1	9	-4%	1	27%
Cc1ccc(C(=O)C(C)OC(=O)c2ccccc2[N+](=O)[O-])cc1 (stereo not drawn)	71*	-5%	50*	4%
COc1ccc(C(=O)CNc2ccccc2C#N)cc1	76*	-5%	28*	.
O=C(O)CCC(=O)Nc1ccc(Br)cc1C(=O)c1ccccc1Cl	10	0%	-2	-4%
COc1ccc(Cc2nnc(NC(=O)C3CCCO3)s2)cc1OC (stereo not drawn)	-7	3%	1	-21%
O=C1CCN(CCc2ccccc2)CCN1C(CSc1ccc(Br)cc1)c1ccccc1 (stereo not drawn)	41	.	33*	.
O=C(OCC(=O)c1c[nH]c2ccccc12)c1ccco1	88*	-7%	68*	-10%
SMILES	Shiga inhibitor	SARS PLP yeast	CHX counter	NS1 inh
CCCn1c(SCC(=O)NC2CC2)nnc1-c1cccs1	-31	-5%	-1	21%
O=C(Nc1ccc([N+](=O)[O-])cc1)c1ccc(S(=O)(=O)N2CCCC2)cc1	-6	2%	-2	4%
CC(C)(C)c1nnc(NC(=O)Nc2ccc(Cl)cc2)s1	29*	0%	15	1%
O=C(NCc1cccnc1)C12CC3CC(CC(Cl)(C3)C1)C2	16*	2%	17	-12%
CN(C(=O)c1ccccc1Cl)C1CCCCC1	-2	6%	13*	4%
COc1ccc(-n2nc([N+](=O)[O-])c(=NCc3ccc4c(c3)OCO4)n2O)cc1	65*	-6%	55*	-2%
Cc1ccccc1C(=O)N/N=C/c1cccc2ccccc12	46*	2%	16*	-4%
CCNC(=O)COc1ccc(Br)cc1Cl	60*	-1%	28*	-12%
Cc1ccc(N(C(=O)Nc2ccccc2)C2=NCCC2)cc1	19	0%	17*	1%
O=C(c1ccc2c(c1)OCO2)N(Cc1ccco1)C1(C(=O)NC2CCCCC2)CCCCC1	-7	-12%	-4	-14%
O=C(c1ccc(F)cc1F)N1CCCN(c2nc(-c3ccccc3)ns2)CC1	19	-4%	1	-12%
COC(=O)[C@H](CC(C)C)NCc1cccc(CN[C@@H](CC(C)C)C(=O)OC)c1	-3	-2%	1	-28%
COc1ccc(CCNC(=O)CN2C(=O)NC3(CCc4ccccc43)C2=O)cc1 (stereo not drawn)	.	1%	.	.
COc1ccc(C(=O)COc2ccccc2C(N)=O)cc1	19	1%	3	-1%
Cc1cc(NC(=O)c2nn3cccnc3c2Cl)no1	34*	20%	40*	-2%
CCn1c2ccccc2c2cc([N+](=O)[O-])ccc21	-4	-1%	-3	.
CCOc1c(Br)cc(C(=O)NCCCn2ccnc2)cc1OC	-6	1%	-5	-4%
Cc1cccc(OC(C)C(=O)N/N=C\c2ccncc2)c1 (stereo not drawn)	24	-3%	3	.
CCCC(C)NC(=O)c1ccccc1SC (stereo not drawn)	-7	1%	-2	2%
S=C(Nc1ccc(Br)cc1)Nc1ccc2c(c1)OCCO2	103*	2%	58*	-17%
C/C(N)=C(/C#N)C(=O)COC(=O)c1ccncc1	-25	-1%	-2	4%
O=C(/C=C/c1ccccc1[N+](=O)[O-])c1ccccc1Br	47*	-5%	14*	-85%
CC(=O)N1CCN(S(=O)(=O)c2cccc(C(=O)Nc3nc4ccccc4[nH]3)c2)CC1	20	-3%	12	-6%
COc1ccccc1OCc1nc2ccccc2n1C	134*	-2%	51*	-2%
O=C(c1cc2ccccn2n1)N1CCN(Cc2ccccc2)CC1	63	11%	59*	-9%
SMILES	Shiga inhibitor	SARS PLP yeast	CHX counter	NS1 inh
COc1ccccc1NC(=O)Nc1nnc(C(C)C)s1	75*	12%	51*	4%
O=C(CN1CCCCC1)N/N=C/c1ccccc1Br	21	6%	9.1*	4%
Cc1cc(=O)oc(C)c1C(=O)NCc1c(F)cc(F)cc1F	45	9%	28*	0%
Cc1ccn2cc(C(=O)Nc3cccc(C(=O)NC4CC4)c3)nc2c1	.	4%	.	.
Fc1ccc(NCc2ccccc2F)cc1Cl	38	2%	13	9%
CC(=O)N(C)/C=C1\Sc2ccccc2C1=O	42	-10%	17*	-143%
O=C(CSc1nnc(-c2cccs2)o1)N1CCOCC1	-5	-4%	-2	9%
CCCCC(=O)Nc1sc2c(c1C(N)=O)CCC2	45*	-9%	32*	-25%

Assay outcomes as filed in PubChem BioAssay.
